Assay results from PubChem BioAssay AID1159580 (chemical genetic matrix, 2015).
Values joined by “and” are separate entries in the source; they are usually repeats but may differ in a detail not shown here. Equal values may be shown once. Hit rate of the full screen: of about 5,500 compounds, about 2,000 (36%) were called active. Inconclusive results (about 18%) are left out. No stated cut-off is given here; in the data, active means normalized growth mostly below about 0.91 (no sharp cut-off); inconclusive means no clear call, values can overlap the other calls; inactive means mostly above about 0.92. The list shows a part of the results.

Assay: chemical genetic growth profiling, strain panel (AID 1159580);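 further: tested at 20 µM; growth read once vehicle control cultures reached saturation at 30 °C; 1 = growth at the plate median or of vehicle wells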
Conditions: S. cerevisiae deletion strains, growth OD

Measured: normalized growth

NC1CONC1=O (centres undefined)
inactive: locus YAL040C, strain CLN3, stronger effect = lower value 1.01 and 0.999 | locus YCL061C, strain MRC1 (second series), stronger effect = lower value 1 | locus YDR150W, strain NUM1, stronger effect = lower value 1.01 | locus YDR363W, strain ESC2, stronger effect = lower value 1.01 | locus YER002W, strain NOP16, stronger effect = lower value 1.01 and 0.983 | locus YGR229C, strain SMI1, stronger effect = lower value 1.01 | locus YMR307W, strain GAS1, stronger effect = lower value 1.01 | locus YNL128W, strain TEP1, stronger effect = lower value 1.03 | locus YNL153C, strain GIM3, stronger effect = lower value 1.01 and 0.981 | locus YNL175C, strain NOP13, stronger effect = lower value 1.02 | locus YNL197C, strain WHI3, stronger effect = lower value 1.02 and 1 | locus YNL224C, strain SQS1, stronger effect = lower value 0.993 and 0.985 | locus YOR083W, strain WHI5 (second series), stronger effect = lower value 1.01 | locus YPL241C, strain CIN2, stronger effect = lower value 1
